PubChem BioAssay AID1063 (University of Pittsburgh Molecular Library Screening Center, 2008)
About 18,000 (9%) of roughly 200,000 compounds were called active. Shown is part of a subset that was picked to be rich in actives. Values without a mark were called inactive. Cut-off read from the data, not from the text of the source: active = inhibition above about 50%; inactive = the rest.

Test: Leishmania major promastigote growth inhibition, primary screen (AID 1063);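 note: promastigotes grown with compound for 44 hours at 28 °C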
Details: Leishmania major promastigotes, resazurin fluorescence viability; at 10 µM; stronger effect = higher value

Row | Compound | inhibition
1 | Cc1ccc2c(c1)C(O)(CC(=O)c1cccc(-n3cccc3)c1)C(=O)N2 (configuration not stated) | 0.06%
2 | COc1ccc(NC(=O)Nc2ccc3nsnc3c2)cc1 | 5.81%
3 | COc1ccc(CN(C)C(=S)Nc2ccc(Cl)cc2Cl)cc1 | 4.79%
4 | Cc1nn(CCOc2ccc(Br)cc2)c(C)c1[N+](=O)[O-] | -0.48%
5 | CC(=O)N/C(=C/c1ccc(Cl)cc1)C(=O)NCCc1c[nH]c2ccccc12 | 92.8% (active)
6 | COC(=O)[C@H](C)NC(=O)Nc1ccc(OC(F)(F)F)cc1 | -4.5%
7 | Cc1cc(NC(C)C)n2c(nc3ccccc32)c1C#N | 0.11%
8 | CC(=O)Nc1ccc(-c2csc(NC=C3C(=O)OC(C)(C)OC3=O)n2)cc1 | 0.56%
9 | Cc1[nH]c2ccccc2c1SCC(=O)Nc1nccs1 | 2.27%
10 | CCN1C(=O)C(CC(=O)Nc2cc(C)ccc2C)SC1=Nc1ccc(S(N)(=O)=O)cc1 (configuration not stated) | 10.5%
11 | CC(C)(CNC(=O)c1ccc(Cl)c(S(=O)(=O)N2CCc3ccccc3C2)c1)N1CCOCC1 | 50.3% (active)
12 | CC(=O)Nc1ccc(S(=O)(=O)NC2(C(F)(F)F)C(=O)NC(C)=C2C#N)cc1 (configuration not stated) | -4.23%
13 | COCC(=O)N=Nc1c(O)[nH]c2ccccc12 | -1.1%
14 | CCOC(=O)Cc1ncccc1C(=O)Nc1ccc(OC)cc1 | -2.87%
15 | COc1ccc(NS(=O)(=O)c2cc(NC(=O)/C=C/c3cc(OC)c(OC)c(OC)c3)ccc2N2CCCCC2)cc1 | 61.7% (active)
16 | S=C(NCc1ccc(Cl)cc1)NC1CCCCC1 | 57.3% (active)
17 | CCOc1ccccc1Nc1ccc(C(=O)O)cc1[N+](=O)[O-] | -1.36%
18 | CCn1c(CSc2nc(C)cc(C)n2)nnc1SCC(N)=O | -0.87%
19 | O=[N+]([O-])c1ccc(N2CCNCC2)cc1NCc1cccnc1 | -1.11%
20 | CC1CCCCN1C(=S)NCc1ccccc1 (configuration not stated) | -0.34%
21 | Cn1c(-c2ccccc2)c[n+]2c1CCCCC2 | 0.17%
22 | O=C(NNC(=O)C1C2CCC(C2)C1C(=O)O)c1ccc(Cl)cc1 (configuration not stated) | -5.41%
23 | Cc1onc(C(=O)NCc2ccc(F)cc2)c1[N+](=O)[O-] | -5.34%

Row | Compound | inhibition
24 | Cc1cccc2c(=O)n3c(nc12)CCCCC3 | -1.77%
25 | CC(C)C(NC(=O)C1CCC(C(C)(C)C)CC1)C(=O)NCCCN1CCCCC1 (configuration not stated) | 4.42%
26 | O=C(CSc1nc2ccccc2o1)N1c2ccccc2Sc2ccc(Cl)cc21 | 71.7% (active)
27 | Cc1cc(C)cc(N(C(C)C(=O)Nc2c(C)n(C)n(-c3ccccc3)c2=O)S(C)(=O)=O)c1 (configuration not stated) | -3.81%
28 | Cc1nnc(SCC(=O)NNC(=O)c2ccc(Cl)cc2)n1CC1CCCO1 (configuration not stated) | -2.51%
29 | CCOC(=O)C1CCN(C(=O)Cn2cc(C#N)c3ccccc32)CC1 | 0.22%
30 | CN(C)c1ccc2c(=O)[nH][nH]c(=O)c2c1 | -5.2%
31 | COc1ccc(C(=O)CSc2nnnn2C)c(OC)c1 | -1.53%
32 | CN(C(=O)COc1ccccc1)c1nnc(-c2ccncc2)s1 | -4.81%
33 | CCc1ccc(-n2c(SCc3cc(=O)n4cc(Br)ccc4n3)nc3[nH]ncc3c2=O)cc1 | 56.9% (active)
34 | COc1ccc(-c2cc(C)nc3nc(N)nn23)cc1 | 0.56%
35 | Cc1ccc(NC(=O)c2ccn(C(=O)Nc3ccccc3)n2)c(C)c1 | -1.05%
36 | CCOc1ccc(NC(=S)N2CCC(N(C)CC3CCCO3)CC2)cc1 (configuration not stated) | 96.2% (active)
37 | CCCCc1nc2ccccc2c(NC(=O)CN2CCN(C)CC2)c1CCC | 32.8%
38 | O=C(N/N=C/c1ccco1)c1ccc(C(=O)N/N=C/c2ccco2)o1 | -1.3%
39 | c1ccc(Nc2nc(N3CCOCC3)c3ccccc3n2)cc1 | 79.3% (active)
40 | Cc1ccc(C(=O)NCCNC(=O)c2ccccc2)cc1 | 30.8%
41 | CCOC(=O)c1cc(C#N)c(N2CCCCC2)nc1-c1ccccc1 | 53.9% (active)
42 | CNC(=O)NC(=O)CSc1nnc(-c2ccc(F)cc2)n1CC1CCCO1 (configuration not stated) | -2.36%
43 | CN(C)S(=O)(=O)c1ccc(NC(=O)N2CCOCC2)cc1 | -2.72%
44 | Cc1ccccc1OCCC(=O)OCC(=O)NC(C)c1ccccc1 (configuration not stated) | 1.48%
45 | CCN(CC)N=Nc1cccc(NC(C)=O)c1 | -3.03%
46 | O=C(Nc1ccncc1)c1cc(-c2ccccn2)nc2ccc(Br)cc12 | 2.98%

Row | Compound | inhibition
47 | COCCCNC(=S)N(Cc1ccccc1)Cc1ccc(F)cc1 | 9.14%
48 | Cc1nc(N=C(N)N)nc2c(C)cccc12 | 99.5% (active)
49 | O=C(/C=C/c1ccc(F)cc1)Nc1cccc(S(=O)(=O)Nc2cccc(C(F)(F)F)c2)c1 | 50.4% (active)
50 | COc1ccc(NC(=O)CN(C)CC(=O)Nc2cccc(C(F)(F)F)c2)cc1 | 6.17%
51 | CCC(=O)OCCNc1nc(-c2ccccc2)nc2ccccc12 | 88.4% (active)
52 | Cc1ccc(NC(=O)c2cccnc2C(=O)Nc2ccc(C)cc2)cc1 | -1.85%
53 | N=C1C(c2nc3ccccc3s2)=C(O)CN1NC(=O)c1ccc([N+](=O)[O-])cc1 | -3.94%
54 | CC(=O)NC(Cc1ccccc1)C(=O)NC1CCN(c2ncccc2[N+](=O)[O-])CC1 (configuration not stated) | 57.3% (active)
55 | S=C(NCc1ccc(Cl)cc1)NC12CC3CC(CC(C3)C1)C2 | 36.3%
56 | CCc1cccc(NC(=O)CCC(=O)O)c1 | 52.3% (active)
57 | Cc1ccc(CN2CCN(Cc3cn(C)nc3-c3ccccc3)CC2CCO)o1 (configuration not stated) | -3.67%
58 | COc1ccc(CN2CCNC(=O)C2CC(=O)N(C)Cc2ccccn2)cc1OC (configuration not stated) | 0.79%
59 | CCCCOC(=O)CCCc1ccc([N+](=O)[O-])cc1[N+](=O)[O-] | 0.48%
60 | Cn1c(N)c(C(=O)COC(=O)c2ccccc2NCc2ccco2)c(=O)n(C)c1=O | -3.53%
61 | Cc1ccc(NC(=O)c2ccc(Oc3ncccn3)cc2)cc1 | 7.15%
62 | COCCNC(=O)CN(C(=O)CCC(=O)Nc1cc(C)on1)c1ccc(C)cc1C | 2.39%
63 | NS(=O)(=O)c1ccc(NC(=O)COC(=O)c2ccc(Cl)nc2)cc1 | -7.52%
64 | Cc1ccc(C(=O)OCC(=O)NCc2ccc3c(c2)OCO3)s1 | -5.96%
65 | O=C(NC(=S)Nc1cccc(-c2ccc(CO)o2)c1)c1cccs1 | -1.96%
66 | O=C1c2ccccc2C2=Nc3ccccc3SC(c3ccccc3F)C12 (configuration not stated) | 98.3% (active)
67 | CCOc1cc(NC(=S)NCc2ccco2)c(OCC)cc1NC(=O)c1ccco1 | -3.82%
68 | COc1ccc(N2CCN(C(C)=C3C(=O)c4ccccc4C3=O)CC2)cc1 | 0.6%
69 | Cc1ccc(-c2nn(-c3cccc(F)c3)cc2CNCCc2ccncc2)o1 | 56.8% (active)

Row | Compound | inhibition
70 | Cc1ccc(C)c(NC(=O)CSc2nc3c(oc4ccccc43)c(=O)n2-c2ccccc2)c1 | 97.7% (active)
71 | O=C(CC1CCCCC1)NCc1ccco1 | -0.08%
72 | Cc1ccc(NC(=O)Cn2nc(C)c3ccccc3c2=O)c(C)c1 | 34.8%
73 | COc1ccccc1-c1nnc(NC(=O)c2ccc3ncsc3c2)o1 | 80.7% (active)
74 | COc1cc2c(cc1OC)CC1(CCCCC1)N=C2 | 6%
75 | CC1=CC(C)(C)Nc2ccc(OC(=O)CN3C(=O)C4CCCCC4C3=O)cc21 (configuration not stated) | 100% (active)
76 | CN(C)CC(C)(C)CNC(=O)c1cc(Br)cc(Br)c1O | -1.61%
77 | COc1ccc(N2CCN(C(=S)Nc3ccc(S(N)(=O)=O)cc3)CC2)cc1 | -7.62%
78 | COc1ccccc1-c1nc(SC)n[nH]1 | -6.03%
79 | COc1ccc(C(=O)NC(Cc2ccc(OC(=O)c3ccc(OC)cc3)cc2)C(=O)O)cc1 (configuration not stated) | -3.89%
80 | CC(C)NC(=O)NC(=O)CSc1nnc(-c2ccccc2F)n1N | -1.13%
81 | CCOc1ccc2[nH]c(=O)c(C(c3nnnn3CCOC)N3CCOCC3)cc2c1 (configuration not stated) | -4.07%
82 | Cn1cnnc1SCc1nnc(-c2ccccc2Br)o1 | -7.2%
83 | COc1ccccc1N1CCN(C(=O)c2cc(-c3ccc(Cl)c(Cl)c3)on2)CC1 | -6.68%
84 | O=C(Nc1nnc(C2CC2)s1)C1=NN(C2CCS(=O)(=O)C2)C(=O)CC1 (configuration not stated) | -3.9%
85 | CCOC(=O)c1ccc(N2C(=O)CC(N3CCN(C(=O)c4ccccc4)CC3)C2=O)cc1 (configuration not stated) | -1.97%
86 | CC1Cc2ccccc2N1C(=O)CSc1nnc(C2CC2)n1C (configuration not stated) | 14.8%
87 | Cc1ccc(CNC(=O)CC2Sc3ccccc3NC2=O)cc1 (configuration not stated) | -7.06%
88 | CCOc1cc(C)c(Cl)cc1S(=O)(=O)n1nnc2ccccc21 | 1.2%
89 | C/C(CCc1ccccc1)=N\NC(=O)c1ccc(CN2CCOCC2)cc1 | -3.42%
90 | COc1ccc(N2CCN(C(c3cc4ccc(C)cc4[nH]c3=O)c3nnnn3C3CCCC3)CC2)cc1 (configuration not stated) | 75.4% (active)
91 | O=C1CC(c2cccc(F)c2)C2=C(CCCC2=O)N1 (configuration not stated) | -5.73%
92 | Cc1nc2ccccc2c2oc(C(=O)NCCCN3CCC(C)CC3)cc12 | 24%
